Results filed as inconclusive are left out. A call without a number means that no potency is given here. Unmarked numbers belong to inactive results. Activity calls are given as the source filed them. The call rests on the fitted dose curve; in most records, active means well fitted cell-killing curve with a large enough effect; inconclusive means small, poorly fitted or top-dose-only effect, or effect the other way; inactive means no such curve, though single readings can be large or run the other way.
Assays:
[1] = Quantitative High-Throughput drug screen in 47 multiple myeloma cell lines against the NCATS MIPE library collection: MM1R_ATCC cell viability assay (AID 1918981); further: nearly all actives have a fitted effect of over 35% in size; further: potency means the concentration at half of the fitted maximal effect
Summary of the method: (§1)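 500 cells/well per myeloma line exposed to pinned MIPE 4.0 compounds for 48 h at 37 °C, 5% CO2. Viability read as ATP by CellTiter-Glo luminescence, normalised to DMSO-only (100%) and media-only (0%) wells.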

[2] = Quantitative High-Throughput drug screen in 47 multiple myeloma cell lines against the NCATS MIPE library collection: OCIMY7_PLB cell viability assay (AID 1918987); settings: OCI-MY7 myeloma viability, CellTiter-Glo ATP, 48 h; viability (% of DMSO): at 45.8 µM (top of the series); further: nearly all actives have a fitted effect of over 65% in size; further: potency means the concentration at half of the fitted maximal effect
Summary of the method: as §1

[3] = Quantitative High-Throughput drug screen in 47 multiple myeloma cell lines against the NCATS MIPE library collection: OPM1_PLB cell viability assay (AID 1918989); further: nearly all actives have a fitted effect of over 40% in size; further: potency means the concentration at half of the fitted maximal effect
Summary of the method: as §1

[4] = Quantitative High-Throughput drug screen in 47 multiple myeloma cell lines against the NCATS MIPE library collection: SKMM1_PLB cell viability assay (AID 1919863); settings: SKMM1 myeloma viability, CellTiter-Glo ATP, 48 h; viability: stronger effect = lower value; further: nearly all actives have a fitted effect of over 35% in size; further: potency means the concentration at half of the fitted maximal effect
Summary of the method: as §1

[5] = Quantitative High-Throughput drug screen in 47 multiple myeloma cell lines against the NCATS MIPE library collection: U266_ATCC cell viability assay (AID 1919864); further: nearly all actives have a fitted effect of over 35% in size; further: potency means the concentration at half of the fitted maximal effect
Summary of the method: as §1

[6] = Quantitative High-Throughput drug screen in 47 multiple myeloma cell lines against the NCATS MIPE library collection: PE2_PLB cell viability assay (AID 1919869); further: nearly all actives have a fitted effect of over 35% in size; further: potency means the concentration at half of the fitted maximal effect
Summary of the method: as §1

[7] = Quantitative High-Throughput drug screen in 47 multiple myeloma cell lines against the NCATS MIPE library collection: RPMI8226_ATCC cell viability assay (AID 1919871); further: nearly all actives have a fitted effect of over 30% in size; further: potency means the concentration at half of the fitted maximal effect
Summary of the method: as §1

[8] = Quantitative High-Throughput drug screen in 47 multiple myeloma cell lines against the NCATS MIPE library collection: KMS11_JCRBsus cell viability assay (AID 1919873); further: nearly all actives have a fitted effect of over 50% in size; further: potency means the concentration at half of the fitted maximal effect
Summary of the method: as §1

[9] = Quantitative High-Throughput drug screen in 47 multiple myeloma cell lines against the NCATS MIPE library collection: LP1_DSMZ cell viability assay (AID 1918982); further: nearly all actives have a fitted effect of over 35% in size; further: potency means the concentration at half of the fitted maximal effect
Summary of the method: as §1

[10] = Quantitative High-Throughput drug screen in 47 multiple myeloma cell lines against the NCATS MIPE library collection: KMS28PE_JCRB cell viability assay (AID 1918983); further: nearly all actives have a fitted effect of over 35% in size; further: potency means the concentration at half of the fitted maximal effect
Summary of the method: as §1

[11] = Quantitative High-Throughput drug screen in 47 multiple myeloma cell lines against the NCATS MIPE library collection: L363_DSMZ cell viability assay (AID 1918984); settings: L363 myeloma viability, CellTiter-Glo ATP luminescence, 48 h; viability (% of control): at 45.8 µM (top of the series); further: nearly all actives have a fitted effect of over 40% in size
Summary of the method: as §1

[12] = Quantitative High-Throughput drug screen in 47 multiple myeloma cell lines against the NCATS MIPE library collection: KMS34_JCRB cell viability assay (AID 1918985); further: nearly all actives have a fitted effect of over 40% in size; further: potency means the concentration at half of the fitted maximal effect
Summary of the method: as §1

[13] = Quantitative High-Throughput drug screen in 47 multiple myeloma cell lines against the NCATS MIPE library collection: XG6_PLB cell viability assay (AID 1919865); further: nearly all actives have a fitted effect of over 40% in size; further: potency means the concentration at half of the fitted maximal effect
Summary of the method: as §1

[14] = Quantitative High-Throughput drug screen in 47 multiple myeloma cell lines against the NCATS MIPE library collection: XG1_PLB cell viability assay (AID 1919866); further: nearly all actives have a fitted effect of over 35% in size; further: potency means the concentration at half of the fitted maximal effect
Summary of the method: as §1

[15] = Quantitative High-Throughput drug screen in 47 multiple myeloma cell lines against the NCATS MIPE library collection: PCM6_Riken cell viability assay (AID 1919870); further: nearly all actives have a fitted effect of over 30% in size; further: potency means the concentration at half of the fitted maximal effect
Summary of the method: as §1

[16] = Quantitative High-Throughput drug screen in 47 multiple myeloma cell lines against the NCATS MIPE library collection: KMS28BM_JCRB cell viability assay (AID 1919874); further: nearly all actives have a fitted effect of over 35% in size; further: potency means the concentration at half of the fitted maximal effect
Summary of the method: as §1

[17] = Quantitative High-Throughput drug screen in 47 multiple myeloma cell lines against the NCATS MIPE library collection: OPM2_DSMZ cell viability assay (AID 1919872); further: nearly all actives have a fitted effect of over 30% in size; further: potency means the concentration at half of the fitted maximal effect
Summary of the method: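 Myeloma cell lines, 500 cells per well, exposed to MIPE 4.0 library compounds for 48 h at 37C, 5% CO2. Viability from ATP by CellTiter-Glo luminescence; normalised to DMSO (100%) and media-only (0%) wells.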

[18] = Quantitative High-Throughput drug screen in 47 multiple myeloma cell lines against the NCATS MIPE library collection: OCIMY5_PLB cell viability assay (AID 1918988); further: potency means the concentration at half of the fitted maximal effect; nearly all actives have a fitted effect of over 65% in size
Summary of the method: as §1

[19] = Quantitative High-Throughput drug screen in 47 multiple myeloma cell lines against the NCATS MIPE library collection: VP6_DJ cell viability assay (AID 1919867); further: nearly all actives have a fitted effect of over 40% in size; further: potency means the concentration at half of the fitted maximal effect
Summary of the method: as §1

[20] = Quantitative High-Throughput drug screen in 47 multiple myeloma cell lines against the NCATS MIPE library collection: UTMC2_PLB cell viability assay (AID 1919868); settings: CellTiter-Glo ATP luminescence, 48 h; viability (% of DMSO control): at 45.8 µM (top of the series); further: nearly all actives have a fitted effect of over 55% in size; further: potency means the concentration at half of the fitted maximal effect
Summary of the method: as §1

COc1nccc(-c2c(-c3ccc(F)cc3)ncn2C2CCC(O)CC2)n1 (centres undefined)
Potency [1]: 18.7 µM (active) | Potency [2]: inactive | Potency [3]: 10.5 µM (active) | Potency [4]: 0.0296 µM (active) | Potency [5]: 2.96 µM (active) | Potency [6]: 18.7 µM (active) | Potency [7]: 1.18 µM (active) | Potency [8]: 4.18 µM (active)

CCC=CC[C@H]1C(=O)CC[C@@H]1CC(=O)OC
Potency [9]: inactive | Potency [10]: inactive | Potency [11]: inactive | Potency [12]: inactive | Potency [3]: inactive | viability [4]: 144% | Potency [5]: inactive | Potency [13]: inactive | Potency [14]: inactive | Potency [15]: inactive | Potency [8]: inactive | Potency [16]: inactive

CCCCc1ccc(NS(=O)(=O)c2ccc(C)c(C(=O)N3CCN(c4cccc(C)c4C)CC3)c2)cc1
Potency [9]: 23.5 µM (active) | Potency [10]: 23.5 µM (active) | Potency [11]: inactive | Potency [12]: 18.7 µM (active) | Potency [4]: 20.9 µM (active) | Potency [5]: 13.2 µM (active) | Potency [15]: 26.4 µM (active) | Potency [7]: 20.9 µM (active) | Potency [16]: 16.6 µM (active)

CC(=O)OCC(=O)[C@@]12OC(C)(C)O[C@H]1C[C@H]1[C@@H]3C[C@H](F)C4=CC(=O)C=C[C@]4(C)[C@@]3(F)[C@@H](O)C[C@@]12C
Potency [9]: 0.0264 µM (active) | Potency [10]: inactive | Potency [11]: inactive | Potency [12]: inactive | Potency [2]: inactive | Potency [3]: inactive | Potency [5]: inactive | Potency [13]: inactive | Potency [15]: inactive | Potency [7]: 0.0083 µM (active) | Potency [17]: inactive | Potency [8]: 0.0166 µM (active) | Potency [16]: inactive

CCN(CCO)CCCOc1ccc2c(Nc3cc(CC(=O)Nc4cccc(F)c4)[nH]n3)ncnc2c1
Potency [9]: inactive | Potency [10]: inactive | Potency [11]: inactive | Potency [12]: inactive | Potency [2]: 1.05 µM (active) | Potency [18]: 0.264 µM (active) | Potency [3]: inactive | viability [4]: 116% | Potency [5]: inactive | Potency [13]: 16.6 µM (active) | Potency [14]: 0.0418 µM (active) | Potency [19]: inactive | Potency [20]: 0.0743 µM (active) | Potency [6]: inactive | Potency [15]: inactive | Potency [7]: inactive | Potency [8]: inactive | Potency [16]: 0.0372 µM (active)

Cc1ccccc1C(C(=O)NC1CCCCC1)N(C(=O)CNc1ccc(C#N)cc1)c1cccc(F)c1 (centres undefined)
Potency [9]: inactive | Potency [10]: inactive | Potency [12]: inactive | Potency [2]: inactive | Potency [3]: inactive | Potency [13]: inactive | Potency [14]: inactive | Potency [19]: inactive | Potency [6]: inactive | Potency [7]: 23.5 µM (active) | Potency [17]: inactive

CCCCC(C=O)NC(=O)C(CC(C)C)NC(=O)OCc1ccccc1 (centres undefined)
Potency [9]: 20.9 µM (active) | Potency [10]: 23.5 µM (active) | Potency [11]: inactive | Potency [13]: inactive | Potency [14]: inactive | Potency [19]: inactive | Potency [15]: inactive | Potency [17]: 14.8 µM (active) | Potency [16]: 23.5 µM (active)

NC(N)=Nc1nc(CSCCC(N)=NS(N)(=O)=O)cs1
Potency [9]: inactive | Potency [10]: inactive | Potency [12]: inactive | Potency [2]: 10.5 µM (active) | Potency [18]: 29.6 µM (active) | Potency [3]: 16.6 µM (active) | Potency [5]: 20.9 µM (active) | Potency [13]: 6.62 µM (active) | Potency [14]: 14.8 µM (active) | Potency [19]: 5.26 µM (active) | Potency [20]: 9.35 µM (active) | Potency [6]: 20.9 µM (active) | Potency [15]: 14.8 µM (active) | Potency [7]: inactive | Potency [8]: inactive

CN(C)c1nc(Cc2ccc(NC(=O)c3ccc(C(F)(F)F)cc3)cc2)nc(N(C)C)c1CC(=O)O
Potency [1]: 9.35 µM (active) | Potency [2]: inactive | Potency [3]: inactive | viability [4]: 127% | Potency [5]: inactive | Potency [14]: inactive | Potency [6]: inactive | Potency [7]: 6.62 µM (active) | Potency [8]: inactive | Potency [16]: inactive

O=C1Nc2ccc(I)cc2C1=Cc1cc(Br)c(O)c(Br)c1
Potency [1]: inactive | Potency [18]: 8.33 µM (active) | Potency [3]: 10.5 µM (active) | Potency [4]: 18.7 µM (active) | Potency [5]: inactive | Potency [13]: inactive | Potency [14]: 20.9 µM (active) | Potency [20]: 14.8 µM (active) | Potency [6]: 14.8 µM (active) | Potency [7]: inactive | Potency [17]: inactive | Potency [8]: 18.7 µM (active) | Potency [16]: inactive

CC(C)CN(C[C@@H](O)[C@H](Cc1ccccc1)NC(=O)O[C@H]1CO[C@H]2OCC[C@H]21)S(=O)(=O)c1ccc(N)cc1
Potency [9]: 3.72 µM (active) | Potency [10]: 20.9 µM (active) | Potency [12]: inactive | Potency [2]: 2.96 µM (active) | Potency [18]: 2.35 µM (active) | Potency [5]: 1.32 µM (active) | Potency [13]: 3.72 µM (active) | Potency [19]: 8.33 µM (active) | Potency [6]: inactive | Potency [15]: 4.69 µM (active) | Potency [17]: inactive

C=CC[N+]1([C@H]2C[C@H]3[C@@H]4CC[C@H]5C[C@H](O)[C@@H](N6CCOCC6)C[C@]5(C)[C@@H]4CC[C@]3(C)[C@H]2OC(C)=O)CCCC1
Potency [1]: inactive | Potency [2]: inactive | Potency [5]: inactive | Potency [13]: inactive | Potency [14]: inactive | Potency [20]: inactive | Potency [6]: inactive | Potency [17]: inactive | Potency [8]: inactive | Potency [16]: inactive

C=C1[C@H](n2cnc3c(=O)[nH]c(N)nc32)C[C@H](O)[C@H]1CO
Potency [1]: 5.9 µM (active) | Potency [2]: 1.18 µM (active) | Potency [3]: 2.35 µM (active) | Potency [5]: 14.8 µM (active) | Potency [13]: inactive | Potency [14]: 1.18 µM (active) | Potency [19]: 4.69 µM (active) | Potency [6]: inactive | Potency [7]: inactive | Potency [17]: inactive

Source: PubChem BioAssay (NCATS)
